The panel holds about 83,000 compounds, 20% with a hit somewhere; the sample as a whole holds those more often.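 Cells were grown in 96-well plates and exposed to the test compound at a single concentration for 48 hours; results are reported as percent growth, with values below 10 considered active.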 Values without a mark were called inactive. The source made the active and inactive calls.
Columns and labels:
Assay in all cases: NCI-60 one-dose screen, 48 h (100 = growth as untreated, 0 = no growth, -100 = all killed)
Settings in all cases: 10 µM unless noted
[1] = test system: HCT-15 colon
[2] = test system: HT29 colon
[3] = test system: SNB-75 CNS
[4] = test system: SNB-19 CNS
[5] = test system: U251 CNS
[6] = test system: PC-3 prostate
[7] = test system: SK-MEL-5 melanoma
[8] = test system: UACC-62 melanoma
[9] = test system: LOX IMVI melanoma
[10] = test system: SK-MEL-28 melanoma
[11] = test system: SK-MEL-2 melanoma
[12] = test system: EKVX NSCLC
[13] = test system: SN12C renal
[14] = test system: UO-31 renal
[15] = test system: TK-10 renal
[16] = test system: ACHN renal
[17] = test system: CAKI-1 renal
[18] = test system: A498 renal
[19] = test system: CCRF-CEM leukemia
[20] = test system: MOLT-4 leukemia

## CCc1cccc2c3c(sc12)C(c1ccc(OC)cc1)C(C#N)=C(/N=C/c1ccc(Cl)cc1)O3 (stereo not given)
[1]
  growth: 20.2%
[2]
  growth: -25.7% (active)
[3]
  growth: 3.81% (active)
[4]
  growth: 30.6%
[5]
  growth: 20.1%
[6]
  growth: 21.1%
[7]
  growth: 4.03% (active)
[8]
  growth: 27.8%
[9]
  growth: 38%
[10]
  growth: 59.8%
[11]
  growth: -27.5% (active)
[12]
  growth: 47.6%
[13]
  growth: 41.8%
[14]
  growth: 37.8%
[15]
  growth: 80.7%
[16]
  growth: 43%
[17]
  growth: 42.1%
[18]
  growth: -7.61% (active)
[19]
  growth: 16.3%
[20]
  growth: 22.5%

## CC1(C)CC[C@]2(C(=O)O)CC[C@]3(C)C(=CC[C@@H]4[C@@]5(C)CC/C(=N\OCCC#N)C(C)(C)[C@@H]5CC[C@]43C)[C@@H]2C1
[1]
  growth: 106%
[2]
  growth: 109%
[3]
  growth: 53.4%
[4]
  growth: 104%
[5]
  growth: 107%
[6]
  growth: 99.2%
[7]
  growth: 98.4%
[8]
  growth: 92.6%
[9]
  growth: 91.8%
[10]
  growth: 106%
[11]
  growth: 93.5%
[12]
  growth: 70.7%
[13]
  growth: 86.7%
[14]
  growth: 61.1%
[15]
  growth: 51.3%
[16]
  growth: 100%
[17]
  growth: 59.7%
[18]
  growth: 51.3%
[19]
  growth: 90.1%
[20]
  growth: 101%

## COc1cc(C2N=C(NNc3ccccc3)NC(C)=C2C(C)=O)ccc1O (stereo not given)
[1]
  growth: 81%
[2]
  growth: 115%
[3]
  growth: 88.6%
[4]
  growth: 93.3%
[5]
  growth: 100%
[6]
  growth: 84.5%
[7]
  growth: 104%
[8]
  growth: 43%
[9]
  growth: 66.3%
[10]
  growth: 101%
[11]
  growth: 97.1%
[12]
  growth: 79.3%
[13]
  growth: 95.5%
[14]
  growth: 63.2%
[15]
  growth: 149%
[16]
  growth: 63%
[17]
  growth: 56.8%
[18]
  growth: 105%
[19]
  growth: 101%
[20]
  growth: 89.9%

## CC1(C)CC[C@]2(CN)CC[C@]3(C)C(=CC[C@@H]4[C@@]5(C)CCCNC(C)(C)[C@@H]5CC[C@]43C)[C@H]2C1
[1]
  growth: 71.7%
[2]
  growth: 40.7%
[3]
  growth: 99.1%
[4]
  growth: 101%
[5]
  growth: 89.4%
[6]
  growth: 87.6%
[7]
  growth: 98.8%
[8]
  growth: 105%
[9]
  growth: 81.9%
[10]
  growth: 103%
[11]
  growth: 108%
[12]
  growth: 96%
[13]
  growth: 99.5%
[14]
  growth: 89%
[15]
  growth: 111%
[16]
  growth: 109%
[17]
  growth: 93.2%
[18]
  growth: 98%
[19]
  growth: 79.4%
[20]
  growth: 82.8%

## O=C(c1ccc(Cl)cc1)C1[C@H](c2ccc(Cl)cc2)[C@@H](c2ccccc2)NC12C(=O)Nc1ccccc12 (stereo not given in full)
[1]
  growth: 35.1%
[2]
  growth: 15.4%
[3]
  growth: 51.1%
[4]
  growth: 70.3%
[5]
  growth: 45.8%
[6]
  growth: 29.1%
[7]
  growth: 75.1%
[8]
  growth: 52.8%
[9]
  growth: 42.4%
[10]
  growth: 81.2%
[11]
  growth: 72.5%
[12]
  growth: 58.6%
[13]
  growth: 16.6%
[14]
  growth: 43.8%
[15]
  growth: 78.8%
[16]
  growth: 34.5%
[17]
  growth: 37%
[18]
  growth: 74.3%
[19]
  growth: 53.9%
[20]
  growth: 21.1%

## CCOC(=O)c1c(N)c(C#N)cn1-c1cc(OC)c(OC)c(OC)c1
[1]
  growth: 106%
[2]
  growth: 107%
[3]
  growth: 92.7%
[4]
  growth: 101%
[5]
  growth: 114%
[6]
  growth: 105%
[7]
  growth: 111%
[8]
  growth: 101%
[9]
  growth: 97.8%
[10]
  growth: 108%
[11]
  growth: 129%
[12]
  growth: 96%
[13]
  growth: 101%
[14]
  growth: 88.8%
[15]
  growth: 99.5%
[16]
  growth: 101%
[17]
  growth: 91.8%
[18]
  growth: 93.7%
[19]
  growth: 107%
[20]
  growth: 102%

## NS(=O)(=O)c1ccc(Nc2nc(N/N=C/CCc3ccccc3)nc(Nc3ccccc3)n2)cc1
[1]
  growth: 105%
[2]
  growth: 107%
[3]
  growth: 112%
[4]
  growth: 104%
[5]
  growth: 104%
[6]
  growth: 104%
[7]
  growth: 99.7%
[8]
  growth: 95.8%
[9]
  growth: 95.4%
[10]
  growth: 107%
[11]
  growth: 105%
[12]
  growth: 97.8%
[13]
  growth: 105%
[14]
  growth: 84%
[15]
  growth: 105%
[16]
  growth: 101%
[17]
  growth: 96.9%
[18]
  growth: 86.4%
[19]
  growth: 93.6%
[20]
  growth: 101%

## N/C(=N\C(N)=N\c1nc2ccccc2s1)c1ccc(C(F)(F)F)cc1
[1]
  growth: 28.8%
[2]
  growth: 105%
[3]
  growth: 97.2%
[4]
  growth: 90.3%
[5]
  growth: 41.9%
[6]
  growth: 8.57% (active)
[7]
  growth: 89%
[8]
  growth: 97.8%
[9]
  growth: 18.3%
[10]
  growth: 94.8%
[11]
  growth: 108%
[12]
  growth: 54.8%
[13]
  growth: 36.5%
[14]
  growth: -19.1% (active)
[15]
  growth: 102%
[16]
  growth: 27.8%
[17]
  growth: 80.2%
[18]
  growth: 70.9%
[19]
  growth: 54.7%
[20]
  growth: 68.6%

## c1cc(-c2nc3ccc4[nH]ncc4c3c3c2CCCC3)[nH]n1
[1]
  growth: 34.8%
[2]
  growth: 63.7%
[3]
  growth: 60.3%
[4]
  growth: 64.6%
[5]
  growth: 65.7%
[6]
  growth: 57.1%
[7]
  growth: 76.9%
[8]
  growth: 50.7%
[9]
  growth: 58.4%
[10]
  growth: 94.1%
[11]
  growth: 29.1%
[12]
  growth: 60.8%
[13]
  growth: 75%
[14]
  growth: 50.7%
[15]
  growth: 36%
[16]
  growth: 32.6%
[17]
  growth: 27.6%
[18]
  growth: 16.2%
[19]
  growth: 46.7%
[20]
  growth: 67.8%

## Cn1ccnc1C(=O)/C=C/c1ccc(NC(=O)c2ccc(F)cc2)cc1
[1]
  growth: 16.9%
[2]
  growth: 7.13% (active)
[3]
  growth: 46.9%
[4]
  growth: 28.1%
[5]
  growth: 23.3%
[6]
  growth: 27.6%
[7]
  growth: 68.2%
[8]
  growth: 49.9%
[9]
  growth: 6.38% (active)
[10]
  growth: 90.9%
[11]
  growth: 106%
[12]
  growth: 42.1%
[13]
  growth: 25%
[14]
  growth: 42.3%
[15]
  growth: 89.5%
[16]
  growth: 37.6%
[17]
  growth: 41.4%
[18]
  growth: 78.1%
[19]
  growth: 7.06% (active)
[20]
  growth: 16.6%

## O=C(Nc1ccc(F)c(F)c1)c1cc(-c2ccc(F)cc2F)ccc1O
[1]
  growth: 2.24% (active)
[2]
  growth: 88.6%
[3]
  growth: -0.285% (active)
[4]
  growth: 12.5%
[5]
  growth: 11.4%
[6]
  growth: 8.32% (active)
[7]
  growth: -79.9% (active)
[8]
  growth: -18.3% (active)
[9]
  growth: 2.89% (active)
[10]
  growth: 20%
[11]
  growth: -11.3% (active)
[12]
  growth: 8.23% (active)
[13]
  growth: -1.95% (active)
[14]
  growth: -12.5% (active)
[15]
  growth: 14.2%
[16]
  growth: 2% (active)
[17]
  growth: -18.8% (active)
[18]
  growth: -53.2% (active)
[19]
  growth: 15.2%
[20]
  growth: 2.67% (active)

## Cn1cc(-c2cc(N)n3nc(-c4cn(C)c5ccccc45)cc3n2)c2ccccc21
[1]
  growth: 32%
[2]
  growth: 50.6%
[3]
  growth: 112%
[4]
  growth: 112%
[5]
  growth: 72.4%
[6]
  growth: 88.8%
[7]
  growth: 92.7%
[8]
  growth: 92.9%
[9]
  growth: 65.1%
[10]
  growth: 95.1%
[11]
  growth: 119%
[12]
  growth: 96%
[13]
  growth: 88.6%
[14]
  growth: 85.9%
[15]
  growth: 99.3%
[16]
  growth: 94.8%
[17]
  growth: 94.6%
[18]
  growth: 77.8%
[19]
  growth: 24.9%
[20]
  growth: 49.8%

## O=C(Cn1cc[n+](CC(=O)c2ccc(-c3ccccc3)cc2)c1)Nc1cccc2cccnc12
[1]
  growth: 101%
[2]
  growth: 59.8%
[3]
  growth: 63.4%
[4]
  growth: 57.7%
[5]
  growth: 58.3%
[6]
  growth: 54.5%
[7]
  growth: 69.6%
[8]
  growth: 59.1%
[9]
  growth: 79.2%
[10]
  growth: 74.9%
[11]
  growth: 83%
[12]
  growth: 86.8%
[13]
  growth: 75.9%
[14]
  growth: 94.3%
[15]
  growth: 119%
[16]
  growth: 105%
[17]
  growth: 102%
[18]
  growth: 88.6%
[19]
  growth: 64.9%
[20]
  growth: 73.5%

## CC(C)(C)c1ccc(-c2nnc(-c3nc4ccccc4nc3Cl)o2)cc1
[1]
  growth: 81.9%
[2]
  growth: 116%
[3]
  growth: 96.4%
[4]
  growth: 95.8%
[5]
  growth: 98.2%
[6]
  growth: 92.4%
[7]
  growth: 98.1%
[8]
  growth: 72.7%
[9]
  growth: 90%
[10]
  growth: 68.4%
[11]
  growth: 63.8%
[12]
  growth: 99.2%
[13]
  growth: 86.2%
[14]
  growth: 79.4%
[15]
  growth: 107%
[16]
  growth: 102%
[17]
  growth: 89.2%
[18]
  growth: 89.4%
[19]
  growth: 103%
[20]
  growth: 101%
